# Records with an inconclusive call do not appear. Active and inactive are the calls of the source. Rule for the calls, unless noted: active = hit-call score of the fitted dose curve at least 0.9, where 1 is the maximum; inconclusive = response in the unintended direction; inactive = score below 0.9.
# What was measured:
# [1] = target: THRA (gene 7067) (UniProt P10827); assay: TOX21_TRA_COA_Agonist_Followup_ratio: Tox21 Thyroid Hormone Receptor alpha Agonism through Coactivator Recruitment Follow-Up Assay, Ratio (AID 2283948; active = hit-call score of the fitted dose curve at least 0.9, where 1 is the maximum; inactive = score below 0.9)
# Chain of THRA (gene 7067) (P10827 whole entry, looked up, the tested form may be a part): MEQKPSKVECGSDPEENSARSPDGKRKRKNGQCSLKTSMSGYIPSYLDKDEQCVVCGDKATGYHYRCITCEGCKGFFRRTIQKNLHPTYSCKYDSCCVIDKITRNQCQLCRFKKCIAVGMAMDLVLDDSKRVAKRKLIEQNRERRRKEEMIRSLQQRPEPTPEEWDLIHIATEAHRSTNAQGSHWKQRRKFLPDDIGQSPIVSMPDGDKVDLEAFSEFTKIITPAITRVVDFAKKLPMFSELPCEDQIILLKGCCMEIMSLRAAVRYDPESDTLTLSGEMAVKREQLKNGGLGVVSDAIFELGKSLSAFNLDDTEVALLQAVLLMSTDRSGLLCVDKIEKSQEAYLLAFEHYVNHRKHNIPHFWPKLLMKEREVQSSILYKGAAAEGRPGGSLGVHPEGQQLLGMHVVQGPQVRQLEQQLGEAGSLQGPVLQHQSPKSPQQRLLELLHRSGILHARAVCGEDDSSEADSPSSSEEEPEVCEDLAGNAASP
# Method in brief: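 GST-TRa LBD 2.5 nM + 0.10% BSA + cpd; add fluorescein-SRC-2 200 nM, Tb-anti-GST 2 nM. TR-FRET ex 340, em 520/495 ratio. Norm: DMSO 0%, T3 100%; gain-of-signal fit.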
# [2] = target: THRB (gene 7068) (UniProt P10828); assay: TOX21_TRB_BLA_Agonist_Followup_ratio: Tox21 Thyroid Hormone Receptor beta Agonism Beta-lactamase (BLA) Follow-Up Assay, Ratio (AID 2283954)
# Chain of THRB (gene 7068) (P10828 whole entry, looked up, the tested form may be a part): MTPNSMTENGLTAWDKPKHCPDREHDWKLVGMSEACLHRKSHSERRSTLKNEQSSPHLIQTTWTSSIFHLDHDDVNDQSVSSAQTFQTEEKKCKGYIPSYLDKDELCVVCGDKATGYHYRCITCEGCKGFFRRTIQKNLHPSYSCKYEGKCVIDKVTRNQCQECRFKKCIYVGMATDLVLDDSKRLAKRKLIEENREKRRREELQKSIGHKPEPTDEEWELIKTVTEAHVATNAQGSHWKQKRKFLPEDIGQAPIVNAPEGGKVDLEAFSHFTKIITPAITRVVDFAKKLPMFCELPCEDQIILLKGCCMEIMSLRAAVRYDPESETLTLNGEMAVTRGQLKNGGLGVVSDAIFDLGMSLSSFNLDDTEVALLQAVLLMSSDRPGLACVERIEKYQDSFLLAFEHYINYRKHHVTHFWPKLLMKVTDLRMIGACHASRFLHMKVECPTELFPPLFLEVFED
# Method in brief: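 Human TRβ LBD–GAL4 DBD fusion in GeneBLAzer UAS-bla HEK293T cells; 11 concentrations in triplicate, 18 h at 37°C/5% CO2, T3 as agonist control. CCF4-AM substrate 2 h at room temperature; 460:530 nm ratio fitted for gain of signal versus DMSO.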
# [3] = target: THRB (gene 7068) (UniProt P10828); assay: TOX21_TRB_COA_Agonist_Followup_ratio: Tox21 Thyroid Hormone Receptor beta Agonism through Coactivator Recruitment Follow-Up Assay, Ratio (AID 2283963; active = hit-call score of the fitted dose curve at least 0.9, where 1 is the maximum; inactive = score below 0.9)
# Method in brief: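 Agonism is measured as coactivator recruitment in a purified-protein TR-FRET format, using GST-TRβ LBD at 5.0 nM, fluorescein-SRC-2 peptide at 200 nM and Tb-labeled anti-GST antibody at 2 nM. Values are 520:495 nm ratios relative to DMSO (0%) and T3 (100%).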
# [4] = target: Retinoic acid receptor RXR-alpha (Homo sapiens) (UniProt P19793); assay: TOX21_TR_RXR_BLA_Agonist_Followup_ratio: Tox21 Thyroid Hormone Receptor beta Retinoid X Receptor alpha (RXRa) Agonism Beta-lactamase (BLA) Follow-Up Assay, Ratio (AID 2283968)
# Chain of Retinoic acid receptor RXR-alpha (Homo sapiens) (P19793 whole entry, looked up, the tested form may be a part): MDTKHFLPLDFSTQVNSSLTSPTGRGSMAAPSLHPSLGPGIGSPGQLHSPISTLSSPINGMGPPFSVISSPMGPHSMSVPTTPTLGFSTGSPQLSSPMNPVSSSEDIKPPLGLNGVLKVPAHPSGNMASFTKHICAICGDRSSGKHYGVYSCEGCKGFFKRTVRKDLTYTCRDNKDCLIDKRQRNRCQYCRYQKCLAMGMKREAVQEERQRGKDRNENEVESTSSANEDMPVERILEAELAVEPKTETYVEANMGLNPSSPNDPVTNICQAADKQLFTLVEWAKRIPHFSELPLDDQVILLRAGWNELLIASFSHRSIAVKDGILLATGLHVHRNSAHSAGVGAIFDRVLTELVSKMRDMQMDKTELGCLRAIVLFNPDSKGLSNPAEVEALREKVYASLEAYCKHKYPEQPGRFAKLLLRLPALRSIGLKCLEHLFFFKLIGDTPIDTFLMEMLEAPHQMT
# Method in brief: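 HEK293T RXRa-bla, qHTS; cpd 11-pt conc. in triplicate, 16 h 37C/5% CO2; CCF4-AM 2 h RT; ratio 460:530 nm; agonist direction vs DMSO; 9-cis retinoic acid as positive control.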
# [5] = TOX21_TR_RXR_BLA_Agonist_Followup_viability: Viability Assessment in the Tox21 Thyroid Hormone Receptor beta Retinoid X Receptor alpha (RXRa) Agonism Beta-lactamase (BLA) Follow-Up Assay (AID 2283970)
# Method in brief: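 Cells: HEK293T RXRa-UAS-bla, 2,500/well; medium phenol red-free DMEM + 2% charcoal-stripped FBS; 16h, 37C/5% CO2; qHTS concentration series. Read: CellTiter-Glo luminescence (ATP); bidirectional fit, DMSO = baseline.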
# [6] = CCTE_Harrill_HTTr_Viability_MCF7: CCTE's 6-hour Cell Viability Assessment for the High-Throughput Transcriptomics (HTTr) Platform, in MCF-7 cells cultured in DMEM + 10% fetal bovine serum, Harrill Lab (AID 2284010; active = hit-call score of the fitted dose curve at least 0.9, where 1 is the maximum; inactive = score below 0.9)
# Method in brief: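 Cells were dosed with chemicals in an eight-point dilution series, imaged 6 hours later for propidium iodide uptake, and the endpoint was analyzed by bidirectional fitting against DMSO as negative control.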
# [7] = target: Nucleoli Translocation, AR (gene 367) (UniProt P10275); assay: UPITT_HCI_U2OS_AR_TIF2_Nucleoli_Antagonist: University of Pittsburgh U2OS Androgen Receptor-Transcriptional Intermediary Factor 2 (AR-TIF2) Antagonism High Content Imaging Assay for Nucleoli Translocation (AID 2283997)
# Chain of Nucleoli Translocation, AR (gene 367) (P10275 whole entry, looked up): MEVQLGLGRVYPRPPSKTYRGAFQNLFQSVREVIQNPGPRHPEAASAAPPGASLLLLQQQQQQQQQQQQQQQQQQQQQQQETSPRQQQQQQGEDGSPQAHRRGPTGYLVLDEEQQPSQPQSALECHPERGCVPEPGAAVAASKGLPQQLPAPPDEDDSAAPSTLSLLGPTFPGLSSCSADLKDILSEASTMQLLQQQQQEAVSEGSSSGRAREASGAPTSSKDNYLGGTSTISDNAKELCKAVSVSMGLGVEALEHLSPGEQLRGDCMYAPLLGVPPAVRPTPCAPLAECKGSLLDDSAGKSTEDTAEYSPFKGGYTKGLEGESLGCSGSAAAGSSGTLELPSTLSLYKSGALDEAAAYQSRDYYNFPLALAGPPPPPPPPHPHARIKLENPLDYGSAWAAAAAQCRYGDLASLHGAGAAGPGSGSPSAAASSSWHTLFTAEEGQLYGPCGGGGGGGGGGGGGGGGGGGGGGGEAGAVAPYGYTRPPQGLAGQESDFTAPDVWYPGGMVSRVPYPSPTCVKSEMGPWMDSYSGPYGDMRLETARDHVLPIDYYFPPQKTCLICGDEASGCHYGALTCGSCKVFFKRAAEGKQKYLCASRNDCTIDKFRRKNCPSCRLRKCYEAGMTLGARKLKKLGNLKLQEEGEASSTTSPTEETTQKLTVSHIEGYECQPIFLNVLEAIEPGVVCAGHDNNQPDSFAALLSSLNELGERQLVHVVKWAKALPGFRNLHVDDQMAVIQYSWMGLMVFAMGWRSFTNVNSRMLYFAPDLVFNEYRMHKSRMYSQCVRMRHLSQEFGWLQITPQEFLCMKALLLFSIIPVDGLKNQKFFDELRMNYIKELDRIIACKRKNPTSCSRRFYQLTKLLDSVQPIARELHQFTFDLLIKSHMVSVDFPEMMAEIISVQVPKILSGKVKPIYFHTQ
# Method in brief: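 U2OS cells expressing RFP-tagged human AR and GFP-tagged TIF2 were imaged by high-content fluorescence microscopy for red AR signal in the nucleolar region. Compounds were screened at 20 uM final (0.2% DMSO), with activity fitted relative to DHT as baseline.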
# [8] = target: Nucleoli Translocation, AR (gene 367) (UniProt P10275); assay: UPITT_HCI_U2OS_AR_TIF2_Nucleoli_Agonist: University of Pittsburgh U2OS Androgen Receptor-Transcriptional Intermediary Factor 2 (AR-TIF2) Agonism High Content Imaging Assay for Nucleoli Translocation (AID 2283998)
# Method in brief: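 RFP-AR / GFP-TIF2 cells; cpds diluted in serum-free medium; single-point screen 20 uM final (0.2% DMSO), actives confirmed in triplicate; conc-response 0.195–50 uM final (0.5% DMSO). Readout: nucleolar red fluorescence, positive direction vs DMSO.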
# [9] = target: Ratio of Nucleoli Translocation and Cytoplasm, AR (gene 367) (UniProt P10275); assay: UPITT_HCI_U2OS_AR_TIF2_Nucleoli_Cytoplasm_Ratio_Antagonist: University of Pittsburgh U2OS Androgen Receptor-Transcriptional Intermediary Factor 2 (AR-TIF2) Antagonism High Content Imaging Assay for Ratio of Nucleoli Translocation and Cytoplasm (AID 2283999);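 note: antagonists lower the DHT-driven ratio of nucleolar to cytoplasmic red signal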
# Chain of Ratio of Nucleoli Translocation and Cytoplasm, AR (gene 367) (P10275 whole entry, looked up, the tested form may be a part): as the sequence (P10275 whole entry, looked up) above
# Method in brief: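 Human osteosarcoma U2OS line, AR fused to RFP, coactivator TIF2 fused to GFP. Cpds 20 uM final, 0.2% DMSO (screen); 0.195–50 uM final, 0.5% DMSO (CRC). Endpoint: nucleoli/cytoplasm red signal ratio, DHT as baseline, loss-of-signal antagonist mode.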
# [10] = target: Ratio of Nucleoli Translocation and Cytoplasm, AR (gene 367) (UniProt P10275); assay: UPITT_HCI_U2OS_AR_TIF2_Nucleoli_Cytoplasm_Ratio_Agonist: University of Pittsburgh U2OS Androgen Receptor-Transcriptional Intermediary Factor 2 (AR-TIF2) Agonism High Content Imaging Assay for Ratio of Nucleoli Translocation and Cytoplasm (AID 2284000);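 note: hits raise the red nucleolar to cytoplasm ratio above vehicle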
# Method in brief: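 U2OS cells expressing RFP-tagged human AR and GFP-tagged TIF2 were imaged by high-content fluorescence microscopy. The endpoint is the ratio of nucleolar to cytoplasmic red fluorescence, fitted for gain of signal relative to DMSO. Concentration-response spanned 0.195 to 50 uM final (0.5% DMSO).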
# [11] = tested on: DIO1 (gene 1733); assay: CCTE_GLTED_hDIO1: CCTE's human Deiodinase 1 (DIO1) Inhibition Assay, Great Lakes Toxicology and Ecology Division (GLTED) Lab (AID 2283987);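 note: isolated human DIO1 enzyme in a cell-free setup rather than cells; enzyme activity read as free iodide liberated from substrate via Sandell-Kolthoff colorimetry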
# Method in brief: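 Steps: human DIO1 enzyme plus test chemical, 3 h incubation; free iodide then quantified in a second Sandell-Kolthoff step by absorbance. DMSO served as negative control and baseline.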
# [12] = target: Thyroid hormone receptor alpha (Rattus norvegicus) + Thyroid hormone receptor beta (Rattus norvegicus) (UniProt P18113+P63059); assay: TOX21_TR_LUC_GH3_Antagonist_Followup: Tox21 GH3 Thyroid Hormone Receptor Antagonism Luciferase Follow-Up Assay (AID 2283942)
# Method in brief: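 Rat pituitary GH3 cells with a TRα/TRβ-driven luciferase reporter, 5 h attachment, then 15 concentrations (92 uM to 5nM final) plus 1.0 nM T3 agonist, 24 h at 37C/5% CO2. ONE-Glo luminescence; signal change fitted against DMSO baseline.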
# [13] = target: THRA (gene 7067) (UniProt P10827); assay: TOX21_TRA_COA_Antagonist_Followup_ratio: Tox21 Thyroid Hormone Receptor alpha Antagonism through Coactivator Recruitment Follow-Up Assay, Ratio (AID 2283953)
# Method in brief: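 520:495 nm emission ratio (excitation 340 nm) reports fluorescein-SRC-2 peptide recruitment to GST-TRα LBD by TR-FRET with Tb anti-GST antibody. Values were normalized to DMSO (0%) and T3 control wells (100%); loss of signal indicated antagonism.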
# [14] = target: THRB (gene 7068) (UniProt P10828); assay: TOX21_TRB_BLA_Antagonist_Followup_ratio: Tox21 Thyroid Hormone Receptor beta Antagonism Beta-lactamase (BLA) Follow-Up Assay, Ratio (AID 2283958)
# Method in brief: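 HEK293T TRb-bla (GAL4 DBD + hTRβ LBD), 2% cs-FBS phenol red-free DMEM, 5 h attach; cpds 11-pt triplicate, 18 h 37C; CCF4-AM 2 h RT; 460/530 ratio vs DMSO; CellTiter-Glo viability same wells.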
# [15] = TOX21_TRB_BLA_Antagonist_Followup_viability: Viability Assessment in the Tox21 Thyroid Hormone Receptor beta Antagonism Beta-lactamase (BLA) Follow-Up Assay (AID 2283961)
# Method in brief: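 Viability read as CellTiter-Glo ATP luminescence (loss of signal = cytotoxicity) in the same plates as the TRβ-bla readout. TRβ-LBD/GAL4 UAS-bla HEK293T cells were exposed to compounds, 11 concentrations in triplicate, for 18 h at 37C/5% CO2.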
# [16] = target: THRB (gene 7068) (UniProt P10828); assay: TOX21_TRB_COA_Antagonist_Followup_ratio: Tox21 Thyroid Hormone Receptor beta Antagonism through Coactivator Recruitment Follow-Up Assay, Ratio (AID 2283967)
# Method in brief: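 Cell-free TR-FRET coactivator recruitment with GST-tagged TRβ LBD (5.0 nM) and fluorescein-labeled SRC-2 peptide (200 nM) detected by terbium anti-GST antibody (2 nM). The 520:495 nm emission ratio was normalized to DMSO (0%) and T3 (100%).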
# [17] = TOX21_TR_RXR_BLA_Antagonist_Followup_viability: Viability Assessment in the Tox21 Thyroid Hormone Receptor beta Retinoid X Receptor alpha (RXRa) Antagonism Beta-lactamase (BLA) Follow-Up Assay (AID 2283979)
# Method in brief: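 RXRa-UAS-bla HEK293T cells seeded 2,500/well in phenol red-free DMEM with 2% charcoal-stripped FBS, attached 5 h, then exposed to compounds at 11 concentrations in triplicate for 16 h at 37C/5% CO2. Viability read by CellTiter-Glo ATP luminescence; bidirectional fit versus DMSO.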
# [18] = CCTE_Shafer_MEA_acute_spike_number: CCTE's Neural Acute Assay for Total Number of Spikes, Shafer Lab (AID 2284008; active = hit-call score of the fitted dose curve at least 0.9, where 1 is the maximum; inactive = score below 0.9)
# Method in brief: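 Rat cortical cultures, DIV 13/15, 37 C. 40 min baseline rec, cpd 0.03-40 uM, 40 min post-dose rec. Band-pass 300-5000 Hz, spike threshold 8x rms; % change in spike count per well, DMSO neg ctrl, loss-of-signal fit.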
# [19] = CCTE_Shafer_MEA_acute_firing_rate_mean: CCTE's Neural Acute Assay for Mean Firing Rate, Shafer Lab (AID 2284009; active = hit-call score of the fitted dose curve at least 0.9, where 1 is the maximum; inactive = score below 0.9;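 note: analyzed for loss of signal so actives lower firing rate relative to DMSO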)
# Method in brief: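 Read-out: well-mean spike rate (spikes/recording length/electrodes), % change from 40 min pre-dose baseline to 40 min with compound. Rat cortical cultures, DIV 13 or 15, 37 C; 0.03-40 uM; DMSO as negative control.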
# [20] = target: Retinoic acid receptor RXR-alpha (Homo sapiens) (UniProt P19793); assay: TOX21_TR_RXR_BLA_Antagonist_Followup_ratio: Tox21 Thyroid Hormone Receptor beta Retinoid X Receptor alpha (RXRa) Antagonism Beta-lactamase (BLA) Follow-Up Assay, Ratio (AID 2283972)
# Method in brief: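 Beta-lactamase reporter readout as cleaved/uncleaved substrate ratio (460:530 nm) after 2 h substrate loading at room temperature. GAL4-RXRa bla HEK293T cells were exposed 16 h at 37C to 11-point compound series; loss of signal scored against DMSO baseline.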
smiles,measurement,setting,value
CCCCCCC(O)CO (stereo not given),outcome,[1],inactive
same,outcome,[2],inactive
same,outcome,[3],inactive
same,outcome,[4],inactive
same,outcome,[5],inactive
same,outcome,[6],inactive
CC(CC=O)CCCC(C)(C)O (stereo not given),outcome,[7],inactive
same,outcome,[8],inactive
same,outcome,[9],inactive
same,outcome,[10],inactive
CCCCCCCC[N+](C)(CCCCCCCC)CCCCCCCC,AC50,[11],70.8 µM (active)
O=c1cc(-c2ccccc2)oc2ccccc12,AC50,[7],21.9 µM (active)
same,outcome,[8],inactive
same,AC50,[9],10.5 µM (active)
same,outcome,[6],inactive
CCCCC/C=C\C/C=C\CCCCCCCC(=O)OC,AC50,[11],21 µM (active)
COCc1c(C(C)C)nc(C(C)C)c(/C=C/[C@@H](O)C[C@@H](O)CC(=O)O)c1-c1ccc(F)cc1,outcome,[12],inactive
same,outcome,[13],inactive
same,outcome,[14],inactive
same,outcome,[15],inactive
same,outcome,[16],inactive
same,outcome,[17],inactive
CCCCC(CC)COCC1CO1 (stereo not given),outcome,[18],inactive
same,outcome,[19],inactive
O=S(=O)(O)c1ccccc1C=Cc1ccc(-c2ccc(C=Cc3ccccc3S(=O)(=O)O)cc2)cc1,AC50,[11],100 µM (active)
C=C[Si](OC(C)=O)(OC(C)=O)OC(C)=O,outcome,[18],inactive
same,outcome,[19],inactive
O=C1CCCN1CCO,outcome,[18],inactive
same,outcome,[19],inactive
Nc1ccc(N)c(Cl)c1,outcome,[18],inactive
same,outcome,[19],inactive
CC(C)=CCC[C@H](C)CCO,outcome,[7],inactive
same,outcome,[8],inactive
same,outcome,[9],inactive
same,outcome,[10],inactive
CCCCC/C=C\CCC=O,outcome,[7],inactive
same,outcome,[8],inactive
same,outcome,[10],inactive
COc1ccc(C(Cl)=C(c2ccc(OC)cc2)c2ccc(OC)cc2)cc1,outcome,[12],inactive
same,outcome,[14],inactive
same,outcome,[15],inactive
same,outcome,[20],inactive
same,outcome,[17],inactive
same,outcome,[6],inactive
CN1C(=O)N(C)C(O)C1O (stereo not given),outcome,[18],inactive
same,outcome,[19],inactive
O=C(c1ccc(O)cc1)c1ccc(O)cc1O,outcome,[18],inactive
same,outcome,[19],inactive
CC(C)(Oc1ccc(C2CC2(Cl)Cl)cc1)C(=O)O (stereo not given),outcome,[7],inactive
same,outcome,[8],inactive
same,outcome,[9],inactive
same,outcome,[10],inactive
same,outcome,[6],inactive
CO[Si](OC)(OC)c1ccccc1,outcome,[18],inactive
same,outcome,[19],inactive

# Reference: PubChem BioAssay (EPA / NIEHS)
